Experimental data: PubChem BioAssay AID1159580 (chemical genetic matrix, 2015)
About 2,000 (36%) of roughly 5,500 compounds were called active. Another 18% or so got no clear call; they are omitted. Cut-off read from the data, not from the text of the source: active = normalized growth mostly below about 0.91 (no sharp cut-off); inconclusive = no clear call, values can overlap the other calls; inactive = mostly above about 0.92. The list shows a part of the results.

Test: chemical genetic growth profiling, strain panel (AID 1159580);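 note: tested at 20 µM; growth read once vehicle control cultures reached saturation at 30 °C; 1 = growth at the plate median or of vehicle wells; lower values mean less growth of the strain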
Conditions: growth OD

Measured: normalized growth

Nc1c(Br)cc(Br)cc1CNC1CCC(O)CC1 (stereo not given)
inactive: S. cerevisiae deletion strains, locus YJR066W, strain TOR1, active compounds read low 0.936 | S. cerevisiae deletion strains, locus YKL009W, strain mrt4, active compounds read low 0.985 | S. cerevisiae deletion strains, locus YKL068W, active compounds read low 0.997 | S. cerevisiae deletion strains, locus YKL085W, strain MDH1 (second series), active compounds read low 1 | S. cerevisiae deletion strains, locus YKL085W, strain MDH1, active compounds read low 1 | S. cerevisiae deletion strains, locus YKL160W, strain elf1, active compounds read low 1 | S. cerevisiae deletion strains, locus YKL190W, strain CNB1, active compounds read low 1.01 | S. cerevisiae deletion strains, locus YKR001C, strain vps1, active compounds read low 0.994 | S. cerevisiae deletion strains, locus YKR026C, strain gcn3, active compounds read low 1.01 | S. cerevisiae deletion strains, locus YKR091W, strain srl3, active compounds read low 1.02 | S. cerevisiae deletion strains, locus YLL001W, strain dnm1, active compounds read low 1.02 | S. cerevisiae deletion strains, locus YLL026W, active compounds read low 1.01 | S. cerevisiae deletion strains, locus YLL041C, strain sdh2, active compounds read low 0.993 | S. cerevisiae deletion strains, locus YLR027C, strain aat2, active compounds read low 0.997 | S. cerevisiae deletion strains, locus YLR039C, strain RIC1, active compounds read low 1.03 | S. cerevisiae deletion strains, locus YLR058C, strain SHM2, active compounds read low 1 | S. cerevisiae deletion strains, locus YLR102C, strain apc9, active compounds read low 1.01 | S. cerevisiae deletion strains, locus YLR113W, strain HOG1, active compounds read low 1.07 | S. cerevisiae deletion strains, locus YLR221C, strain rsa3, active compounds read low 1.01 | S. cerevisiae deletion strains, locus YLR258W, strain gsy2, active compounds read low 1 | S. cerevisiae deletion strains, locus YLR262C, strain YPT6 (second series), active compounds read low 0.974 | S. cerevisiae deletion strains, locus YLR262C, strain YPT6, active compounds read low 1.04 | S. cerevisiae deletion strains, locus YLR268W, strain sec22, active compounds read low 0.982 | S. cerevisiae deletion strains, locus YLR320W, strain mms22, active compounds read low 1.03 | S. cerevisiae deletion strains, locus YLR330W, strain CHS5, active compounds read low 1.01 | S. cerevisiae deletion strains, locus YLR342W, strain FKS1 (second series), active compounds read low 1.01 | S. cerevisiae deletion strains, locus YLR342W, strain FKS1, active compounds read low 1.02 | S. cerevisiae deletion strains, locus YLR357W, strain rsc2, active compounds read low 1.03 | S. cerevisiae deletion strains, locus YLR370C, strain arc18, active compounds read low 0.997 | S. cerevisiae deletion strains, locus YLR371W, strain rom2, active compounds read low 1.01 | S. cerevisiae deletion strains, locus YLR384C, strain iki3, active compounds read low 1.01 | S. cerevisiae deletion strains, locus YLR418C, strain cdc73, active compounds read low 0.949 | S. cerevisiae deletion strains, locus YML016C, strain PPZ1, active compounds read low 1 | S. cerevisiae deletion strains, locus YML032C, strain rad52, active compounds read low 0.996 | S. cerevisiae deletion strains, locus YML120C, strain ndi1, active compounds read low 1.05 | S. cerevisiae deletion strains, locus YML124C, strain tub3, active compounds read low 0.996 | S. cerevisiae deletion strains, locus YMR058W, strain fet3, active compounds read low 1.02 | S. cerevisiae deletion strains, locus YMR078C, strain ctf18, active compounds read low 1.01 | S. cerevisiae deletion strains, locus YMR125W, strain sto1, active compounds read low 1.01 | S. cerevisiae deletion strains, locus YMR129W, active compounds read low 1.02 | S. cerevisiae deletion strains, locus YMR205C, strain PFK2, active compounds read low 1 | S. cerevisiae deletion strains, locus YMR223W, strain ubp8, active compounds read low 0.991 | S. cerevisiae deletion strains, locus YMR231W, strain pep5, active compounds read low 1.02 | S. cerevisiae deletion strains, locus YMR307W, strain GAS1, active compounds read low 1.12 | S. cerevisiae deletion strains, locus YNL067W, strain RPL9B, active compounds read low 0.994 | S. cerevisiae deletion strains, locus YNL071W, strain lat1, active compounds read low 1.01 | S. cerevisiae deletion strains, locus YNL128W, strain TEP1, active compounds read low 1.02 | S. cerevisiae deletion strains, locus YNL153C, strain GIM3, active compounds read low 0.99 | S. cerevisiae deletion strains, locus YNL183C, strain NPR1, active compounds read low 0.981 | S. cerevisiae deletion strains, locus YNL209W, strain ssb2, active compounds read low 1 | S. cerevisiae deletion strains, locus YNL233W, strain BNI4, active compounds read low 0.991 | S. cerevisiae deletion strains, locus YNL248C, strain rpa49, active compounds read low 1 | S. cerevisiae deletion strains, locus YNL250W, strain rad50, active compounds read low 0.994 | S. cerevisiae deletion strains, locus YNL271C, strain bni1, active compounds read low 1 | S. cerevisiae deletion strains, locus YNL298W, strain CLA4, active compounds read low 1.03 | S. cerevisiae deletion strains, locus YNL307C, strain MCK1, active compounds read low 1.01 | S. cerevisiae deletion strains, locus YNL322C, strain KRE1 (second series), active compounds read low 1.02 | S. cerevisiae deletion strains, locus YNL322C, strain KRE1, active compounds read low 1 | S. cerevisiae deletion strains, locus YNR049C, strain mso1, active compounds read low 0.987 | S. cerevisiae deletion strains, locus YNR052C, strain pop2, active compounds read low 1 | S. cerevisiae deletion strains, locus YOL006C, strain TOP1, active compounds read low 0.95 | S. cerevisiae deletion strains, locus YOL012C, strain htz1 0.731 | S. cerevisiae deletion strains, locus YOL147C, strain pex11, active compounds read low 0.998 | S. cerevisiae deletion strains, locus YOR001W, strain rrp6, active compounds read low 0.996 | S. cerevisiae deletion strains, locus YOR061W, strain CKA2, active compounds read low 1.01 | S. cerevisiae deletion strains, locus YOR069W, strain VPS5, active compounds read low 1 | S. cerevisiae deletion strains, locus YOR070C, strain gyp1, active compounds read low 1 | S. cerevisiae deletion strains, locus YOR080W, strain dia2, active compounds read low 1.02 | S. cerevisiae deletion strains, locus YOR083W, strain WHI5, active compounds read low 0.997 | S. cerevisiae deletion strains, locus YOR106W, strain vam3, active compounds read low 1.02 | S. cerevisiae deletion strains, locus YOR136W, strain idh2, active compounds read low 0.995 | S. cerevisiae deletion strains, locus YOR144C, strain elg1, active compounds read low 0.994 | S. cerevisiae deletion strains, locus YOR184W, strain ser1, active compounds read low 0.992 | S. cerevisiae deletion strains, locus YOR231W, strain MKK1, active compounds read low 1.06 | S. cerevisiae deletion strains, locus YOR265W, strain rbl2, active compounds read low 1.01 | S. cerevisiae deletion strains, locus YOR270C, strain vph1, active compounds read low 1.01 | S. cerevisiae deletion strains, locus YOR290C, strain snf2, active compounds read low 0.984 | S. cerevisiae deletion strains, locus YOR316C, strain cot1, active compounds read low 1 | S. cerevisiae deletion strains, locus YPL051W, strain arl3, active compounds read low 1.01 | S. cerevisiae deletion strains, locus YPL055C, strain LGE1, active compounds read low 0.978 | S. cerevisiae deletion strains, locus YPL078C, strain atp4, active compounds read low 0.999 | S. cerevisiae deletion strains, locus YPL106C, strain sse1, active compounds read low 1.03 | S. cerevisiae deletion strains, locus YPL240C, strain hsp82, active compounds read low 1.01 | S. cerevisiae deletion strains, locus YPL256C, strain CLN2, active compounds read low 1.06 | S. cerevisiae deletion strains, locus YPR119W, strain clb2, active compounds read low 1 | S. cerevisiae deletion strains, locus YPR141C, strain kar3, active compounds read low 0.99 | S. cerevisiae deletion strains, locus YPR163C, strain tif3, active compounds read low 1 | S. cerevisiae deletion strains, locus YPR167C, strain met16, active compounds read low 0.998 | S. cerevisiae deletion strains, strain wtn01, active compounds read low 1 | S. cerevisiae strains, strain wild type, active compounds read low 1.01
